The results in this text go back to PubChem BioAssay AID1117289 (Broad Institute, 2014).

The structures appear in SMILES notation. Results with a measured potency or affinity are listed apart. Inconclusive results are not listed. Active and inactive are the calls of the source.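 How the source made its calls: active means inhibitor whose fitted half-maximal dose is at most twice the top tested dose in every run; inconclusive means runs disagree, poor fit, or flat fit inhibiting 30 to 70%; inactive means every run inactive, flat, rising or too weak.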

For this test, the target named is Endoplasmic reticulum aminopeptidase 2 (Homo sapiens) (UniProt Q6P179). Put plainly: inhibition of ERAP2 Arg-AMC cleavage – biochemical, plate reader, dry powder, set 2, selectivity assay for selective ERAP1 modulator project, dose response (AID 1117289). To be noted: purified ERAP2, Arg-AMC hydrolysis fluorescence, 1 h; series mostly up to 50 µM.
Sequence of Endoplasmic reticulum aminopeptidase 2 (Homo sapiens) (Q6P179 whole entry, looked up): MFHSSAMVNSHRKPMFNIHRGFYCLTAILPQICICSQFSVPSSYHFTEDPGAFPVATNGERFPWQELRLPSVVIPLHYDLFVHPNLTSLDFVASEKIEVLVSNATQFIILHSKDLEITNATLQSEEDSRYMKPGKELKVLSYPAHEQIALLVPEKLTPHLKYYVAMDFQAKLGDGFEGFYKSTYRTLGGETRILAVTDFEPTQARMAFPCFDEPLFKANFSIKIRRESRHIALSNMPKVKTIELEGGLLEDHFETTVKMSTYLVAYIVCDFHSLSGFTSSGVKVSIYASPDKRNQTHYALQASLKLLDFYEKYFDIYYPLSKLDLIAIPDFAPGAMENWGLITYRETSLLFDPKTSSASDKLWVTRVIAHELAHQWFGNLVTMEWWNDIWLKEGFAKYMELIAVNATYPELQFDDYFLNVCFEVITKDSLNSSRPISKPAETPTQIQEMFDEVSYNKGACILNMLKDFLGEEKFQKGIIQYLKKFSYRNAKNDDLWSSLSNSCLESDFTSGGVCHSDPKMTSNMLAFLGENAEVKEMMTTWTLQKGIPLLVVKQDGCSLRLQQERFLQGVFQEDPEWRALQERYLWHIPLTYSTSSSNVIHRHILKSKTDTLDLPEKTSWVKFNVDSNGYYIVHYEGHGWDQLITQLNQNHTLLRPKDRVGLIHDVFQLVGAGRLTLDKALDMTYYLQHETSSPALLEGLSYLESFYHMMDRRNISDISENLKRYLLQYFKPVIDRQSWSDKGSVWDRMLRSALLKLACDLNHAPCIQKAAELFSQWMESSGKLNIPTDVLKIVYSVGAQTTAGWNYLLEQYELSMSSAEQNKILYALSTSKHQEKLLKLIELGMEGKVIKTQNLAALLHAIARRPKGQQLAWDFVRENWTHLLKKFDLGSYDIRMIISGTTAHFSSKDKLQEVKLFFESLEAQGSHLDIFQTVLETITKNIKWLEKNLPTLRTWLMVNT
In the case of `COc1ccc(C(=O)O)cc1S(=O)(=O)Nc1cc(C(F)(F)F)ccc1N1CCN(C(C)=O)CC1`, the molecule was called inactive.

Take `O=C(O)c1ccc(Cl)c(S(=O)(=O)Nc2cc(C(F)(F)F)ccc2N2CCCCC2)c1`: the molecule was called inactive.

On to `COc1ccc(C(=O)O)cc1S(=O)(=O)Nc1cc(C)ccc1N1CCCCC1`, for which the call was inactive.

For the molecule `COc1ccc(C(=O)O)cc1S(=O)(=O)Nc1ccc(N2CCCCC2)cc1C(F)(F)F`, the molecule was classed as inactive.
